A selection: hits, their analogues and other compounds. The true share with any hit is near 1.4%.
HSV replic up: increases HSV replication in cells; HSV replication augmentation in cells, fold increase; maximum fold increase; 220,000 tested, 0.005% active; in the data active = maximum fold increase above about 1.5; tested in PC3 cells
zVAD death inh: blocks zVAD induced death of L929 cells; AID 1377; 220,000 tested, 0.38% active; L929 zVAD necroptosis rescue, ATP luminescence, 24 h; with zVAD 60 µM; viability rescue, % at 10 µM;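 active = activation, scaled between plate controls, above about 75%, limit read from the data; inactive = activation under that limit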
Wee1 stabilizer: blocks degradation of human Wee1 kinase | reporter increase, % at 5 µM | 220,000 tested, 1.2% active | P30291 | AID 1321 | HeLa Luc-Wee1K328M stability, luciferase luminescence; 100% = proteasome inhibitor MG132 effect;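 active = activation above the mean of all tested compounds plus 3 SD, set per screening run, cut at about 8.8% in these data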;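 note: cells exposed to compound for 20 h before luminescence read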
V-ATPase pHluor: alters yeast V-ATPase proton transport | S. cerevisiae, pHLuorin cytosolic pH fluorescence | response, % at 10 µM | 350,000 tested, 0.37% active; in the data active = response mostly above about 7.3%, no sharp cut-off; inactive = mostly below about 5.4%; note: actives read high
TNF necrop inh: blocks TNF-alpha induced death of Jurkat FADD-/- cells; Jurkat FADD-/- TNF necroptosis rescue, ATP luminescence, 24 h; 0 = TNF only, 100 = no-TNF cells; activation (protection from cell death), % at 10 µM; 220,000 tested, 0.068% active;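 active = activation, meaning protection from cell death, of at least 50% relative to plate controls; inactive = activation below 50%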;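 note: necroptosis triggered by 40 ng/mL TNF-alpha added together with compound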
Wee1 stab conf: human Wee1 degradation inhibition, confirmation; shares compounds with Wee1 stabilizer; HeLa Luc-Wee1K328M degradation, luminescence; vehicle 0%, proteasome-blocked wells 100%; activation, % at 5 µM; 1,100 tested, 4% active; in the data active = activation above about 8.9%
zVAD death conf: confirmed blocker of zVAD induced death in L929 cells; L929 zVAD-induced necroptosis rescue, ATP luminescence, 24 h; AID 463117; activation (protection from necroptosis), % at 10 µM; 760 tested, 16% active; shares compounds with zVAD death inh;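 active = mean protection from necroptosis of at least 50% over duplicate tests; inactive = mean protection below 50%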
VATPase regulator: modulates yeast V-ATPase proton transport; shares compounds with V-ATPase pHluor; S. cerevisiae pHLuorin cytosolic pH; response, % at 10 µM; 980 tested, 2% active; AID 602197; in the data active = response above about 24%
Hits are given with their value.

`CN1C(=O)/C(=C\c2ccc(Br)s2)C(=O)NC1=S` gave V-ATPase pHluor 21 and VATPase regulator 97.
For CCOc1ccc(NC(=O)N2C[C@H]3C[C@@H](C2)c2cccc(=O)n2C3)cc1 the results were V-ATPase pHluor inactive.
`CC(Cc1ccc(O)cc1)NCC(O)c1ccc(O)c(O)c1` (centres undefined) gave V-ATPase pHluor inactive.
CN1OC[C@@H]2CN[C@H](c3ccc(Br)cc3)C[C@@H]21 was read as V-ATPase pHluor inactive.
CCCCCCn1c(=O)c(C(=O)Nc2c(C)n(C)n(-c3ccccc3)c2=O)c(O)c2ccccc21 was read as HSV replic up inactive, zVAD death inh inactive, Wee1 stabilizer inactive, V-ATPase pHluor 11, TNF necrop inh inactive and VATPase regulator inactive.
Screening C[N+](C)(C)CC(=O)Nc1ccc(Cl)cc1C(=O)c1ccccc1 returned HSV replic up inactive, zVAD death inh inactive, Wee1 stabilizer inactive, V-ATPase pHluor inactive and TNF necrop inh inactive.
Cc1cccc(C(=O)Nc2ccc(Cl)cc2C(=O)c2ccccc2)c1 was read as HSV replic up inactive, zVAD death inh inactive, Wee1 stabilizer inactive, V-ATPase pHluor 9.0, TNF necrop inh inactive and VATPase regulator inactive.
For Cn1c(NN=O)nc2ccccc21 the results were HSV replic up inactive, zVAD death inh inactive, Wee1 stabilizer 15, V-ATPase pHluor inactive, TNF necrop inh inactive and Wee1 stab conf inactive.
For O=C(O)CCn1cc(C=C2C(=O)NC(=S)NC2=O)c(-c2cccc(Cl)c2)n1 the results were HSV replic up inactive, zVAD death inh inactive, Wee1 stabilizer inactive, V-ATPase pHluor 8.0, TNF necrop inh inactive and VATPase regulator inactive.
For O=C1Nc2ccccc2/C1=C/c1cnc[nH]1 the results were HSV replic up inactive, zVAD death inh 86, Wee1 stabilizer inactive, V-ATPase pHluor inactive, TNF necrop inh inactive and zVAD death conf 79.
Cc1cc(OCC(=O)N2CCC(C(=O)O)CC2)c2c3c(c(=O)oc2c1)CCCC3 was read as V-ATPase pHluor inactive.
`CC12CN3CC(C)(CN(C1)C3c1cccs1)C2O` (centres undefined) gave HSV replic up inactive, zVAD death inh inactive, Wee1 stabilizer 13, V-ATPase pHluor inactive, TNF necrop inh inactive and Wee1 stab conf inactive.
O=C(C[N+]12CCC(CC1)C(CO)C2)c1ccc([N+](=O)[O-])cc1 (centres undefined) was read as HSV replic up inactive, zVAD death inh inactive, Wee1 stabilizer 14, V-ATPase pHluor inactive, TNF necrop inh inactive and Wee1 stab conf inactive.
For COC1CCC(OC2CC(C3(C)CCC4(CC(O)C(C)C(C(C)/C=C(\C)C(=O)C(C)CC(C)C(=O)O)O4)O3)OC3(OC(C4OC(O)(CO)C(C)CC4C)CC3C)C2C)OC1C (centres undefined) the results were V-ATPase pHluor inactive.
`C[C@H]1C[C@@H](C)C(=O)[C@@H]([C@H](O)CC2CC(=O)NC(=O)C2)C1` gave HSV replic up inactive, zVAD death inh 77, Wee1 stabilizer inactive, V-ATPase pHluor inactive, TNF necrop inh inactive and zVAD death conf 80.
Screening CC(=O)OC1(c2ccccc2)CC(C(C)(C)C)CN(C(C)(C)C)C1 (centres undefined) returned HSV replic up inactive, zVAD death inh inactive, Wee1 stabilizer 14, V-ATPase pHluor inactive, TNF necrop inh inactive and Wee1 stab conf inactive.
Screening Cc1[nH]c2ccccc2c1C(=O)C(=O)N1CC2CC(C1)c1cccc(=O)n1C2 (centres undefined) returned HSV replic up inactive, zVAD death inh inactive, Wee1 stabilizer inactive, V-ATPase pHluor 9.1, TNF necrop inh inactive and VATPase regulator inactive.
`CCN(CC)CCCN=Cc1c(O)n(-c2ccccc2F)c(=O)[nH]c1=O` gave HSV replic up inactive, zVAD death inh inactive, Wee1 stabilizer 36, V-ATPase pHluor inactive, TNF necrop inh inactive and Wee1 stab conf inactive.
`CC(C)(O)C1C2OC(=O)C1C1(O)CC3OC34C(=O)OC2C14C` (centres undefined) gave V-ATPase pHluor inactive.
`O=C(O)CCn1cc(C=C2C(=O)NC(=O)NC2=O)c(-c2ccc(Br)cc2)n1` gave HSV replic up inactive, zVAD death inh inactive, Wee1 stabilizer inactive, V-ATPase pHluor inactive and TNF necrop inh inactive.
Screening CN1CCN(Cc2nc3ccccc3n2C)CC1 returned HSV replic up inactive, zVAD death inh inactive, Wee1 stabilizer inactive, V-ATPase pHluor inactive and TNF necrop inh inactive.
For Cc1cccc(CCNCc2cc3cccc(C)c3[nH]c2=O)c1 the results were V-ATPase pHluor inactive.
For CCC1([N+](=O)[O-])COP(N)(=O)OC1 (centres undefined) the results were V-ATPase pHluor inactive.
